Compound activity as filed in PubChem BioAssay.
Sampled rows, rich in hits. Any-hit rate of the full collection: about 7.1%.
ELG1 genotoxic = qHTS screen for small molecules that induce genotoxicity in human embryonic kidney (HEK293T) cells expressing luciferase-tagged ELG1. HEK293T ELG1-luciferase reporter, luminescence, 16 h. Potency, µM (series often up to 46 µM), for the others: at the top dose activity change, positive = activation, usual class: activators. hit rate 1.3% among 330,000. AID 504466, 2011; also: % of control where 0% means no effect; nearly all actives have a fitted effect of over 60% in size
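DMSO vehicle served as control against compound-treated ELG1-luciferase HEK293T cells; exposure lasted 16 hr at 37 °C and 5% CO2, followed by ONE-Glo luminescence detection after 30 min.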
ELG1 repair inh = qHTS screen for small molecules that inhibit ELG1-dependent DNA repair in human embryonic kidney (HEK293T) cells expressing luciferase-tagged ELG1; hit rate 2.3% among 330,000; Potency, µM (doses to about 46.1 µM), for the others: at the top dose activity change, negative = inhibition, hits mostly inhibitors; HEK293T ELG1-luciferase reporter, luminescence, 16 h; DNA damage induced by 5-fluorouridine; AID 504467, 2011; also: % is scaled to controls: 0 for no effect and ±100 for the full control effect; nearly all actives have a fitted effect of over 55% in size
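Quantitative HTS, concentration-response format. 2,000 cells/well co-treated with 5-fluorouridine and compound, 16 hr in 5% CO2 at 37 °C; ONE-Glo luminescence read after 30 min.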
A-T KAP1 phos = qHTS Assay for Identifying a Potential Treatment of Ataxia-Telangiectasia | F2112 A-T fibroblasts, KAP-1 phosphorylation AlphaLISA; neocarzinostatin DNA damage 30 min before lysis | Potency, µM (titrated, usually from 57.5 µM), without a hit: at the highest dose activation, hits mostly activators | hit rate 0.19% among 320,000; also: % of control where 0% means no effect; nearly all actives have a fitted effect of over 45% in size
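ATM-like activity read as KAP-1 phosphorylation via AlphaLISA donor/acceptor antibody pairs after lysis and 6 hr at 25C. Cells were ATM-null patient fibroblasts (F2112, hTERT), dosed 60 min, then exposed to the DSB inducer NCS for 30 min.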
MCF10A rereplic = A quantitative high throughput screen for small molecules that induce DNA re-replication in MCF 10a normal breast cells; Potency, µM (doses to about 46.1 µM), for inactives: top-dose activity, positive = re-replication, usual class: activators; hit rate 2.9% among 350,000; MCF 10A DNA re-replication, Hoechst nuclear intensity, 48 h; also: % of control where 0% means no effect; nearly all actives have a fitted effect of over 50% in size
SW480 rereplic = A quantitative high throughput screen for small molecules that induce DNA re-replication in SW480 colon adenocarcinoma cells | AID 624297, 2012 | Potency, µM (series often up to 46.1 µM), without a hit: at the top dose re-replication activation, most hits filed as activators | SW480 DNA re-replication, Hoechst DNA content imaging, 48 h | hit rate 1.8% among 340,000; also: % of control where 0% means no effect; nearly all actives have a fitted effect of over 55% in size
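Quantitative HTS format with DMSO vehicle controls; 48 hr drug incubation at 37 C, then 40 min Hoechst staining and scanning imager measurement at 405 nm excitation.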
p53 reactivator = qHTS assay for re-activators of p53 using a Luc reporter; H1299 p53-A138V BP100-luciferase reporter, luminescence, 24 h; Potency, µM (highest dose often 92.2 µM), without a hit: at the top dose activity change, positive = activation, actives largely listed as activators; hit rate 0.063% among 320,000; also: % of control where 0% means no effect; nearly all actives have a fitted effect of over 45% in size
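H1299 (p53-null), stable ts p53-A138V + BP100-Luc; 1000 cells/well, Opti-MEM/10% FBS; cpd 4 pt, 1:5; 24 h, 37 deg C, 5% CO2; detection reagent 10 min RT; luminescence.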
* hit, by the source's call; ? = inconclusive; . = no result given; [ ] = another dose, or the depositor's remark. Calls follow the shape of the dose curve; as a rule, active = well fitted curve in the direction sought with a large enough effect; inconclusive = small, poorly fitted or top-dose-only effect, or another doubt; inactive = no such curve, though single readings can be large; an effect the other way counts as inactive or inconclusive. Potency is read from the fitted curve at half-maximal effect.

SMILES	ELG1 genotoxic	ELG1 repair inh	A-T KAP1 phos	MCF10A rereplic	SW480 rereplic	p53 reactivator
Cc1nc(Nc2nc(CSc3nc4ccccc4[nH]3)cc(=O)[nH]2)nc2ccccc12	-14%	13µM*	1%	12µM*	?	?
O=C(O)c1ccccc1S(=O)(=O)CC(=O)N1CCCCC1	4%	0%	0%	-21%	-17%	4%
Cc1nn(C)c(C)c1NS(=O)(=O)c1ccccc1Cl	1%	9%	13%	-1%	?	?
Cc1cc(-c2nnc(CCC(=O)N3CCN(Cc4cccc(F)c4)CC3)o2)c(C)o1	2%	-11%	-4%[11.5 µM]	2%	-6%	6%
OCc1cc(-c2ccccn2)no1	0%	?	13%	-24%	-138%	1%
O=C(Nc1nccs1)C1CCCN1/C=C/C(=O)C(F)(F)F (stereo not given)	5%	?	12%	-3%	-3%	20%
CCOc1ccccc1OCCCC(=O)ON=C(N)c1ccccc1	1%	7%	8%	-5%	1%	5%
CC(=O)Nc1cccc(NC(=O)C2CCCN2C(=O)Nc2cccc(C)c2)c1 (stereo not given)	5%	-9%	1%	9.2µM*	-15%	-16%
CCC(C)Sc1cccc(-c2nc3cc(C)ccn3c2NC2CCCCC2)c1 (stereo not given)	-1%	-10%	34%	18µM*	?	17%
CC(=O)c1c(C)[nH]c(C(=O)Nc2ccc(Cl)c(S(=O)(=O)N(C)C)c2)c1C	18µM*	?	-4%	12%	-3%	-1%
COc1cc2c(cc1OC)/C(=C/c1ccc(Cl)cc1)C(=O)OC2	3%	-12%	2%	13µM*	?	-1%
NC(=O)c1c(NC(=O)CSc2nnc(Cc3ccccc3)n2Cc2ccco2)sc2c1CCC2	-22%	23µM*	0%	5%	2%	12%
C=CCN=C1NN=C(c2cc(C)n(CCOC)c2C)CS1	-8%	?	-8%	0%	-1%	-7%
COc1ccccc1NS(=O)(=O)c1cc(NC(=O)c2cccnc2)ccc1N1CCCCC1	-5%	18µM*	-3%	17%	3%	-1%
O=C1N/C(=N/NC(=O)c2cccc3ccccc23)S/C1=C\c1ccccc1OCc1ccccc1	1%	?	-6%	23µM*	5%	-2%
C=CCOC(=O)C(C#N)c1nc2ccccc2nc1N1CCN(Cc2ccc3c(c2)OCO3)CC1 (stereo not given)	-7%	16µM*	-9%	7%	3%	-4%
COc1ccc(S(=O)(=O)N2CCCCC2)cc1NS(=O)(=O)c1cc(Cl)ccc1Cl	-3%	2%	7%	-18%	23µM*	-2%
COc1ccc(S(=O)(=O)Nc2ccccc2C)cc1	-1%	-12%	2%	21µM*	13µM*	-5%
CCc1nnc(NC(=O)c2ccc(COc3cccc(C)c3)o2)s1	1%	-4%	2%	1%	?	5%
CCc1c(C(=O)NNC(=O)Nc2ccc3c(c2)OCO3)csc1C	16%	8%	6%	4%	-1%	5%
COc1ccc(N=Nc2ccc(O)c3ncccc23)cc1	4.6µM*	2%	-82%	20%	?	20%
O=C(c1ccccc1)c1ccccc1N1C(=O)C=CC1=O	1%	?	?	5.2µM*	?	-14%
COc1cc(NC(=O)c2cccc(NC3=NC4CS(=O)(=O)CC4S3)c2)cc(OC)c1OC (stereo not given)	8%	0%	-12%	8%	-1%	.
Cc1cc(N(C)C)nc(Nc2ccccc2)n1	-7%	15µM*	-2%	0%	-7%	?
CCOc1ccc(NC(=O)CN(C)C(=O)CSCc2cccc(C)c2)cc1OCC	-2%	-17%	1%	4%	-1%	-6%
SMILES	ELG1 genotoxic	ELG1 repair inh	A-T KAP1 phos	MCF10A rereplic	SW480 rereplic	p53 reactivator
N#Cc1sc2nc(-c3cccs3)cc(-c3ccccc3)c2c1N	0%	?	25%	3%	-5%	0%
COc1ccc(CCn2c(N)c(C(=O)NCc3ccco3)c3nc4ccccc4nc32)cc1OC	-11%	10µM*	25%	-1%	19%	11%
O=C1OC(c2ccccc2)Cc2cc(C(=O)N3CCN(c4ccc(F)cc4)CC3)ccc21 (stereo not given)	-3%	-15%	-1%	14%	-1%	-8%
CC1CCCC(NC(=O)CCNC(=O)c2ccc([N+](=O)[O-])cc2)C1C (stereo not given)	-1%	1%	-2%	3%	-2%	1%
CC(C)(C)OC(=O)[C@H](Cc1ccccc1)NC(=O)c1nc[nH]c1C(=O)N1CCc2ccccc2C1	0%	-22%	8%	?	-1%	.
COc1cc(OC)cc(C(=O)NCc2cccnc2)c1	-1%	1%	1%	-3%	-5%	1%
Cc1ccc(NCCC(=O)c2cccs2)cc1Cl	21µM*	?	3%	-1%	0%	?
O=C(Cc1cccs1)N/N=C/C=C\c1ccco1	9%	?	-3%	24%	-5%	14µM*
O=C(CN1CCN(S(=O)(=O)c2ccc(Br)cc2)CC1)N/N=C/c1ccc(Cl)c([N+](=O)[O-])c1	7%	?	-5%	16µM*	1%	-5%
Cc1ccc2nc3c(cc(C(=O)NCCN4CCOCC4)c(=N)n3CCCN3CCOCC3)c(=O)n2c1	0%	0%	6%	?	1.8µM*	-3%
Cc1ccccc1OCC(O)COc1ccccc1C	.	.	.	?	15%	.
O=C(COc1ccc(Cl)cc1Cl)Nc1ccc(Cl)cn1	1.2µM*	?	11%	1%	-2%	33%
CC(=O)Nc1ccc(NC(=O)C(C)OC(=O)CCCOc2ccc(Cl)c(C)c2)cc1 (stereo not given)	-2%	-4%	5%	0%	-2%	18%
CCCN(CC(=O)Nc1ccc(Cl)cc1Cl)C(=O)c1ccc(=O)[nH]c1	3%	-4%	6%	6%	11%	3%
